In all, about 380,000 compounds went through this assay and about 4,000 (1.1%) were called active. About 3% were inconclusive and are not listed. Only a selection was taken, and actives are over-represented in it overall. Unmarked numbers belong to inactive results. Calls follow the shape of the dose curve; as a rule, active = well fitted activation curve with a large enough effect; inconclusive = small, poorly fitted or top-dose-only effect; inactive = no such curve, though single readings can be large or run the other way.
Assay: qHTS Assay to Identify Small Molecule Activators of BRCA1 Expression; also: nearly all actives have a fitted effect of over 80% in size
Details: MCF7-BRCA1-FFLuc reporter, luminescence, 48 h; series mostly up to 46.1 µM; activation: at the top concentration
Procedure, shortened: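 Cells: MCF7-BRCA1-FFLuc, 2000/well. Exposure: 48 h, 37 °C, 5% CO2. Read: luminescence, 15 min post-substrate. Controls: genistein 10 microM (maximal activation), DMSO (neutral).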
Potency is read from the fitted curve at half-maximal effect.

| Compound | activation | Potency |
| --- | --- | --- |
| CC(C)Cc1cc(C(=O)NCCc2ccccc2)no1 | – | 5.01 µM (active) |
| CC(C)(C)OC(=O)NCCCCCC(=O)N/N=C/c1coc2ccccc2c1=O | – | 11.2 µM (active) |
| O=C(Nc1ccccn1)C1CCN(S(=O)(=O)c2ccc3c(c2)OCCO3)CC1 | 47.3% | – |
| Nc1[nH][nH]c(=O)c1N=Nc1ccc2c(c1)OCO2 | – | 12.6 µM (active) |
| NS(=O)(=O)c1ccc(CCNC(=O)c2ccc(Cl)cc2[N+](=O)[O-])cc1 | -10.3% | – |
| c1ccc(-c2ccc(OCCN3CCOCC3)cc2)cc1 | – | 11.2 µM (active) |
| O=C(CN1CCSCC1)N/N=C/c1ccc(F)cc1 | 5.61% | – |
| COC(=O)c1sccc1N/N=C(\C)c1ccc(F)c(Cl)c1 | -102% | – |
| O=C(C1CCCN(S(=O)(=O)c2cccc3nonc23)C1)N1CCN(c2ccccc2F)CC1 (stereo not drawn) | 20% | – |
| CCCCOC(=O)CSc1ncnc2sc3c(c12)CCC(C)C3 (stereo not drawn) | 2.09% | – |
| CCOc1n[nH]c(-c2ccccc2)n1 | 7.24% | – |
| CN(c1ccc(C(=O)N2CCc3ccccc3C2)cc1)S(C)(=O)=O | 41.3% | – |
| COc1c(Cl)cc(Cl)cc1C(=O)Nc1cccc2cccnc12 | -37.4% | – |
| Cc1csc(NCC(=O)c2c[nH]c3ccccc23)n1 | 14% | – |
| Cc1oc2c(c1C(=O)Nc1ccc(F)c(F)c1)C1=NCCN1C=N2 | -27.6% | – |
| CCn1c2ccc(F)cc2c2nnc(SCCN3CCOCC3)nc21 | -40.1% | – |
| CN(C)CCN(C(=O)C1=COCCO1)c1nc2ccc(Cl)cc2s1 | – | 12.6 µM (active) |
| Cc1[nH]c2ccccc2c1C(c1ccccc1)c1cccs1 (stereo not drawn) | -62.9% | – |
| Cc1cc(Nc2cccc(C(F)(F)F)c2)nc2ccc(NC(=O)c3ccc(=O)[nH]c3)cc12 | -55.5% | – |
| COc1cccc(CNC(=O)c2ccc3c(Cl)c4c(nc3c2)CCCC4)c1 | 10.5% | – |
| CCC1=Nc2cc(C(=O)NCC(C)c3ccccc3)ccc2Sc2ccc(C)cc21 (stereo not drawn) | -70.2% | – |
| O=C(CCC(=O)c1cccs1)NC1CCCCCC1 | 61.2% | – |
| COc1ccc(Cn2c(C(=O)O)c(CNCCc3cccs3)c3ccc(OC)cc32)cc1 | 0% | – |
| Cc1cccc(NC(=O)N2CCN(C)c3ncccc32)c1C | 9.79% | – |
| CC(C)C[C@H](NC(=O)NCCc1ccc(Cl)cc1)C(=O)O | -20.5% | – |
| COCCN(C(=O)C(C)C)c1nnc(-c2ccc(C(C)(C)C)cc2)s1 | 11.9% | – |
| O=C(NCC12CC3CC(CC(C3)C1)C2)c1cc2nc(-c3ccccc3)cc(C(F)(F)F)n2n1 | 4.13% | – |

| Compound | activation | Potency |
| --- | --- | --- |
| COC(=O)c1ccc(Cn2c(SCC(=O)N(C)c3ccccc3)nc3ccccc32)cc1 | -0.941% | – |
| COc1cccc(C(=O)c2sc3nc(-c4ccccc4)cc(C(F)(F)F)c3c2N)c1 | -16.2% | – |
| COc1ccc(Nc2ncc(C(=O)Nc3cc(C)ccc3OC)c3ccccc23)cc1 | -69.1% | – |
| COc1cc(-c2noc(-c3ccc(N4CCCC4)c([N+](=O)[O-])c3)n2)cc(OC)c1OC | 1.9% | – |
| CC(C)c1ccc(NC(=O)Cn2ncc3ccccc32)cc1 | – | 10 µM (active) |
| OC(COc1ccc2ccccc2c1)CN1CCOCC1 (stereo not drawn) | – | 11.2 µM (active) |
| COc1ccc(-n2c(C)nc3c(cnn3-c3ccc(F)cc3)c2=O)cc1 | -6.83% | – |
| CCCN(CCC)C(=O)C(Cc1ccccc1)NS(=O)(=O)c1ccc2c(c1)c(=O)n(C)c(=O)n2C (stereo not drawn) | 0% | – |
| Cc1ccc(-n2c(C)cc(/C=C(\C#N)C(=O)NCC3CCCO3)c2C)cc1 (stereo not drawn) | – | 2.51 µM (active) |
| O=C(/C=C/c1ccc(N2CCOCC2)cc1)c1ccccc1 | – | 3.16 µM (active) |
| COc1ccc(-c2noc(CSc3nc(C)cc(=O)[nH]3)n2)cc1OC | 6.36% | – |
| Cc1cccc(-c2nnc(SC(C)C(=O)Nc3ccccc3)n2C)c1 (stereo not drawn) | 117% | – |
| O=C1CC(c2ccccc2)CC2=C1C(c1ccco1)n1nc(C(F)(F)F)nc1N2 (stereo not drawn) | 0% | – |
| CN(C)Cc1c(O)ccc2c(=O)c(-c3ccccc3Cl)coc12 | -3.77% | – |
| O=C(Cc1ccc(F)cc1)N/N=C/c1ccc2c(c1)OCO2 | – | 3.98 µM (active) |
| Cc1cc(C)c2nc(NC(=O)C3CCCO3)sc2c1 (stereo not drawn) | – | 15.8 µM (active) |
| O=C(COc1ccccc1C(=O)Nc1ccccc1)Nc1cccc(F)c1 | -25.4% | – |
| COc1ccc2c(c1)CCc1c(C(=O)N3CCc4ccccc4C3)noc1-2 | 28.8% | – |
| O=C(CSc1nnc(SCc2ccc(Cl)cc2)s1)N/N=C/c1ccccc1Cl | 11.2% | – |
| Fc1ccc(COc2cccc(-c3n[nH]c(=S)o3)c2)cc1 | 0.968% | – |
| CCOc1ccc(NC(=O)Cn2c(C)ccc(C#N)c2=O)cc1 | 0% | – |
| Cc1cc(Cl)ccc1NC(=O)Cc1ccc(NC(=O)N2CCCCc3ccccc32)cc1 | 0% | – |
| COc1ccc(CNc2nc(-c3ccccc3)nn2C(=O)c2ccccc2OC)cc1 | 65.4% | – |
| C=CCNC(=O)c1ccccc1SCc1c(C)noc1C | -1.61% | – |
| CN(C(=O)CSc1nc2ccc(NC(=O)COc3ccccc3)cc2s1)c1ccccc1 | -4.92% | – |
| SCc1nc2ccc(Cl)cc2[nH]1 | -28.9% | – |

— PubChem BioAssay AID624202 (National Center for Advancing Translational Sciences (NCATS), 2012)
